Compound activity deposited in PubChem BioAssay by The Scripps Research Institute Molecular Screening Center.
PP1 inh – counter-screen for PP5 inhibitors: inhibitors of human PP1-alpha | P62136 | purified PP1alpha, OMFP fluorescence | inhibition, % at 6.7 µM | 320,000 tested, 0.9% active;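 active = inhibition above the mean inhibition of all tested compounds plus 3 SD, computed separately for each screening campaign, cut at about 15% in these data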
Target sequence (P62136 whole entry, looked up): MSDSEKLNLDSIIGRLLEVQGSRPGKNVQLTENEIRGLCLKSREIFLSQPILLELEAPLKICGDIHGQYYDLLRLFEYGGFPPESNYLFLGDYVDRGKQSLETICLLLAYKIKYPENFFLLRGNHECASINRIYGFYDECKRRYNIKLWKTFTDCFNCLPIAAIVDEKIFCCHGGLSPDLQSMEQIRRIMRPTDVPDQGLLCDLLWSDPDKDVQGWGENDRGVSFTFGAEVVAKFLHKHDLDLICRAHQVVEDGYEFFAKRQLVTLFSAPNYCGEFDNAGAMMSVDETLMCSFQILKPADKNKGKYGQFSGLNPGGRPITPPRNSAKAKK
PAFAH1B2 inh – PAFAH1B2 (human) inhibition | recombinant PAFAH1B2, FP-rhodamine activity probe, fluorescence polarization | inhibition, % at 3.39 µM | 340,000 tested, 1.2% active;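 active = inhibition above the mean of all tested compounds plus 3 SD, cut at about 24% in these data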
pPAFAH inh – pPAFAH (human) enzyme inhibition. Q13093. recombinant pPAFAH, FP-rhodamine probe fluorescence polarization. inhibition, % at 3.39 µM. 330,000 tested, 1.5% active;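 active = inhibition above the mean inhibition across the screen plus 3 SD, cut at about 25% in these data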;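 note: inhibitors block binding of the rhodamine activity-based probe so polarization drops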
PP5 inh – blocks human protein phosphatase 5 activity. P53041. purified PP5c, OMFP substrate fluorescence. inhibition, % at 6.7 µM. 320,000 tested, 0.18% active. AID 1987;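 active = inhibition above the campaign's mean inhibition across all tested compounds plus 3 SD, cut at about 9.5% in these data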
PAFAH1B3 FP inh – blocks human PAF acetylhydrolase 1B catalytic subunit 3; Q15102; AID 492972; inhibition, % at 3.39 µM; 340,000 tested, 0.28% active; recombinant PAFAH1B3, FP-rhodamine probe, fluorescence polarization;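 active = inhibition above the screen-wide average of all tested compounds plus 3 SD, cut at about 25% in these data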
PAFAH2 inh – PAFAH2 (human) inhibition | Q99487 | recombinant PAFAH2, FP-rhodamine activity probe, fluorescence polarization | inhibition, % at 3.39 µM | 340,000 tested, 0.99% active;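 active = inhibition above the mean over all tested compounds plus 3 SD, cut at about 30% in these data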;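 note: inhibitors block probe labeling of enzyme so polarization drops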
Numbers stand for hits. An excerpt weighted towards active compounds, which were near 3.4% of everything screened.

`CC1CC(NC(=O)CCn2c(=O)oc3ccccc32)CC(C)(C)C1` (configuration not stated) gave PP1 inh inactive, PAFAH1B2 inh 38, pPAFAH inh inactive, PP5 inh inactive, PAFAH1B3 FP inh inactive and PAFAH2 inh 44.
`O=C1SC(SCc2ccccc2Cl)=N/C1=C\c1ccc(C(=O)O)cc1` gave PP1 inh inactive, PAFAH1B2 inh 28, pPAFAH inh inactive, PP5 inh inactive, PAFAH1B3 FP inh inactive and PAFAH2 inh 62.
For CCOc1cc(N2CCOCC2)c(OCC)cc1NC(=O)C(NC(=O)c1c(F)cccc1F)C(C)C (configuration not stated) the results were PAFAH1B2 inh inactive, PAFAH1B3 FP inh inactive and PAFAH2 inh inactive.
`CC(C)N(C(=O)[C@H]1CC(CC(=O)NCC23CC4CC(CC(C4)C2)C3)C(=O)N2CCc3c([nH]c4ccccc34)[C@]12C)C(C)C` (some centres not stated) gave PAFAH1B2 inh inactive, pPAFAH inh inactive, PAFAH1B3 FP inh inactive and PAFAH2 inh inactive.
CCOC(=O)/C(C#N)=C/Nc1ccccc1NS(=O)(=O)c1ccc(C)c(C)c1 was read as PP1 inh inactive, PAFAH1B2 inh inactive, pPAFAH inh inactive, PP5 inh inactive, PAFAH1B3 FP inh inactive and PAFAH2 inh inactive.
`O=C(CNC(=O)c1cccc(Cl)c1)N/N=C/C=C/c1ccccc1` gave PP1 inh inactive, PAFAH1B2 inh inactive, pPAFAH inh inactive, PP5 inh inactive, PAFAH1B3 FP inh inactive and PAFAH2 inh inactive.
`O=S(=O)(NCc1ccc2c(c1)OCO2)c1ccc(F)c(F)c1` gave PP1 inh inactive, PAFAH1B2 inh inactive, pPAFAH inh inactive, PP5 inh inactive, PAFAH1B3 FP inh inactive and PAFAH2 inh inactive.
Screening Cc1c2cc(O)c(=O)cc-2oc2cc(O)c(O)cc12 returned PP1 inh 33, PAFAH1B2 inh 85, pPAFAH inh 78, PP5 inh inactive, PAFAH1B3 FP inh 89 and PAFAH2 inh 96.
O=C(COC(=O)c1cccs1)Nc1ccc(S(=O)(=O)N2CCOCC2)cc1 was read as PP1 inh inactive, PAFAH1B2 inh inactive, pPAFAH inh inactive, PP5 inh inactive, PAFAH1B3 FP inh inactive and PAFAH2 inh inactive.
`COc1ccc(CNC(=O)C(=O)NCCC2CCCCN2S(=O)(=O)c2cccs2)cc1` (configuration not stated) gave PP1 inh inactive, PAFAH1B2 inh 25, pPAFAH inh inactive, PP5 inh inactive, PAFAH1B3 FP inh inactive and PAFAH2 inh inactive.
For CCOC(=O)c1nnn(CC(=O)Nc2cccc(Cl)c2C)c1C(=O)OCC the results were PP1 inh inactive, PAFAH1B2 inh inactive, pPAFAH inh inactive, PP5 inh inactive, PAFAH1B3 FP inh inactive and PAFAH2 inh inactive.
For O=C(COC(=O)C1CCN(S(=O)(=O)c2ccccc2C(F)(F)F)CC1)NCc1ccc(F)cc1 the results were PP1 inh inactive, PAFAH1B2 inh inactive, pPAFAH inh inactive, PP5 inh inactive, PAFAH1B3 FP inh inactive and PAFAH2 inh inactive.
Screening CCOc1ccc(N2CC(C(=O)Nc3ccncc3)CC2=O)cc1 (configuration not stated) returned PP1 inh inactive, PAFAH1B2 inh inactive, pPAFAH inh inactive, PP5 inh inactive, PAFAH1B3 FP inh inactive and PAFAH2 inh inactive.
Screening CC(C)C(=O)Nc1ccccc1Cc1ccccc1 returned PP1 inh inactive, PAFAH1B2 inh inactive, pPAFAH inh inactive, PP5 inh inactive, PAFAH1B3 FP inh inactive and PAFAH2 inh inactive.
Screening COc1ccc2[nH]c(C(=O)O)c(NS(=O)(=O)c3ccc(C)cc3C)c2c1 returned PP1 inh inactive, PAFAH1B2 inh inactive, pPAFAH inh inactive, PP5 inh inactive, PAFAH1B3 FP inh inactive and PAFAH2 inh inactive.
For CCOc1ccc(S(=O)(=O)Nc2cc(Sc3ncn[nH]3)c3oc(=O)sc3c2)cc1 the results were PP1 inh 16, pPAFAH inh 33 and PP5 inh inactive.
For CC1=C(C(=O)OCc2ccccc2)C(c2ccc(C(C)(C)C)cc2)NC(=O)N1CCCCCC(=O)O (configuration not stated) the results were PP1 inh inactive, PAFAH1B2 inh inactive, pPAFAH inh 25, PP5 inh inactive, PAFAH1B3 FP inh inactive and PAFAH2 inh inactive.
`COc1ccc(/C=C/c2nc3sc4c(c3c(=O)o2)CCC4)cc1` gave PP1 inh inactive, PAFAH1B2 inh inactive, pPAFAH inh inactive, PP5 inh inactive, PAFAH1B3 FP inh inactive and PAFAH2 inh inactive.
`COC(=O)CCCC1=CC2=CC(=O)C(C)(OC(=O)c3ccco3)C(=O)C2=CO1` (configuration not stated) gave PP1 inh inactive, pPAFAH inh 46.8 and PP5 inh inactive.
`CCCNS(=O)(=O)c1cccc(C(=O)NNC(=O)c2cc(C)oc2C)c1` gave PP1 inh inactive, PAFAH1B2 inh inactive, pPAFAH inh inactive, PP5 inh inactive, PAFAH1B3 FP inh inactive and PAFAH2 inh inactive.
